Measured values: the supplement of paper PMC6135742
Where a name gives a salt, the structure may show the parent alone. ± gives the standard deviation of the averaged measurements. Over roughly 2,600 compounds, “MBP+ mature oligodendrocyte number relative to DMSO vehicle control” has its median near -0.34; the highest 2% begin near 13. The sample as a whole holds a higher share of the highest values than the screen did.

Tested on: jimpy (Plp1 jimpy) mouse iPSC-derived oligodendrocyte progenitor cells
Test: MBP+ mature oligodendrocyte number relative to DMSO vehicle control (SDs above negative control mean); higher = more surviving jimpy oligodendrocytes (rescue)
Settings: 10 µM; 3 days
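Note: 10 µM single dose with 3-day oligodendrocyte differentiation.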

SMILES | MBP+ mature oligodendrocyte number
C=CCN1CCc2c(cc(O)c(O)c2Br)[C@@H](c2ccccc2)C1 [R(+)-6-Bromo-APB hydrobromide] | -2.95
Cc1ccc(C(=O)NCCCCCC(=O)Nc2ccccc2N)cc1 | -5.76
NC(N)=NCc1cccc(I)c1 [m-Iodobenzylguanidine hemisulfate] | 16.6
CCN(CC)CCn1c(=O)c(Cc2ccc(OC)cc2)nc2ccccc21 [Caroverine hydrochloride] | -0.211
Cc1ccc(S(=O)(=O)OCC(=O)Nc2ccc(C(=O)O)c(O)c2)cc1 | 2.29
CC[n+]1c(/C=C/C=C2/N(C)c3ccccc3C2(C)C)sc2ccccc21 | < -4.47
Cc1cc(C(=O)NOCCO)c(Nc2ccc(I)cc2F)n(C)c1=O | -0.892
NCCNS(=O)(=O)c1cccc2c(Cl)cccc12 [A3 hydrochloride] | -2.82
Cc1nnc(C(=O)NC(C)(C)c2nc(C(=O)NCc3ccc(F)cc3)c(O)c(=O)n2C)o1 [Raltegravir (MK-0518)] | 55.9
Cn1c(N2CCCCS2(=O)=O)nc(C(=O)NCc2ccc(F)cc2)c(O)c1=O | < -6.7
O=C(O)c1ccccc1Nc1cccc(C(F)(F)F)c1 [Flufenamic acid] | 1.25
O=C(Nc1cccc(C(F)(F)F)c1)Nc1cc(S(=O)(=O)NC2CC2)ccc1-c1ccsc1 | 18.2
COc1cc(OC)cc(-c2cc3cnc(N)nc3nc2NC(=O)NC(C)(C)C)c1 | -2.43
CC[C@H](NC(=O)c1c(C)c(-c2ccccc2)nc2ccccc12)c1ccccc1 | -1.61
O=C1NC(=O)/C(=C\c2ccc3nccnc3c2)S1 | -0.833
FC(F)(F)c1ccccc1-n1ccnc1 [1-[2-(Trifluoromethyl)phenyl]imidazole] | -0.176
Clc1ccccc1C(c1ccccc1)(c1ccccc1)n1ccnc1 [Clotrimazole] | 15.7 ± 1.2
O=C(NCCO)c1cccc(-c2cc(Nc3ccc(OC(F)(F)F)cc3)ncn2)c1 | -0.394
CC(=O)[C@H]1CC[C@H]2[C@@H]3CC=C4C[C@@H](OS(=O)(=O)O)CC[C@]4(C)[C@H]3CC[C@]12C [Pregnenolone sulfate sodium] | 0.467
O=C1NC(=O)C(=Cc2ccc(-c3ccc(F)cc3)o2)S1 (stereo in doubt) | 0.66

SMILES | MBP+ mature oligodendrocyte number
Clc1ccc(C(c2ccc(Cl)cc2)[n+]2ccn(CC(OCc3ccc(Cl)cc3Cl)c3ccc(Cl)cc3Cl)c2)cc1 (stereo not given) [Calmidazolium chloride] | < -3.34
CC(C)OC(=O)C(C(=O)OC(C)C)=C1SC=CS1 [Malotilate] | 19
CCN(C(=O)c1c(O)c2c(Cl)cccc2n(C)c1=O)c1ccccc1 [Laquinimod] | 1.45
O=C(O)[C@H](CC(=O)N1C[C@H]2CCCC[C@H]2C1)Cc1ccccc1 [Mitiglinide calcium] | -1.54
COc1ccccc1N1CCN(CCN(C(=O)c2ccc(F)cc2)c2ccccn2)CC1 [p-MPPF dihydrochloride] | 6.54
Cc1ccc(C(=O)Nc2ccc(S(=O)(=O)O)c3cc(S(=O)(=O)O)cc(S(=O)(=O)O)c23)cc1NC(=O)c1cccc(NC(=O)Nc2cccc(C(=O)Nc3cc(C(=O)Nc4ccc(S(=O)(=O)O)c5cc(S(=O)(=O)O)cc(S(=O)(=O)O)c45)ccc3C)c2)c1 [Suramin sodium salt] | -1.35
CNCc1ccc(C)c(NC(=O)c2ccc(Nc3nc(-c4ccccc4)c4ccccc4n3)cc2)c1 | < -6.35
Cc1ccc(NC(=O)c2cccc(N(C)C)c2)cc1NC(=O)c1ccc(O)cc1 | 14.6
C[C@]12CC[C@@H]3c4ccc(O)cc4CC[C@H]3[C@@H]1CC[C@@H]2O [beta-Estradiol] | 3.17
C[C@]12CC[C@@H]3c4ccc(O)cc4CC[C@H]3[C@@H]1CC[C@@H]2O [Estradiol] | 5.47
C[C@]12CC[C@@H]3c4ccc(O)cc4CC[C@H]3[C@@H]1C[C@@H](O)[C@@H]2O [Estriol] | -0.78
C[C@]12CC[C@@H]3c4ccc(O)cc4CC[C@H]3[C@@H]1CCC2=O [Estrone] | 21.6 ± 26
Nc1nc2ccc(Cl)cc2n2c(-c3ccccc3)nnc12 | 0.304
Oc1c2ccccc2c2c3c(cccc13)N=N2 | -2.59 ± 1.1
CCCCCCCCCCCCCCCC(=O)OC[C@H](O)[C@H]1OC(=O)C(O)=C1O [L-Ascorbyl 6-palmitate] | -1.84
N[C@@H](Cc1cc(I)c(Oc2cc(I)c(O)c(I)c2)c(I)c1)C(=O)O [L-Thyroxine] | -1.06
c1ccc(-c2ccc(C(c3ccccc3)n3ccnc3)cc2)cc1 (stereo not given) [Bifonazole] | 52.3
N#Cc1ccc(C(c2ccc(C#N)cc2)n2cncn2)cc1 [Letrozole] | 3.69
CC(N)(Cc1ccc(O)cc1)C(=O)O (racemic) [DL-alpha-Methyl-p-tyrosine] | 1.37
O=C(/C=C/c1ccc(O)cc1)CC(=O)/C=C/c1ccc(O)cc1 [Bisdemethoxycurcumin] | 0.659
